From PubChem BioAssay AID624330 (Southern Research Specialized Biocontainment Screening …, 2012)
Out of some 340,000 compounds screened, about 2,100 (0.62%) were called active.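 How the source made its calls: active means first-screen hits whose inhibition reached a set limit at any dose in the follow-up dose series; inconclusive means inhibition above the set first-screen limit but never retested; inactive means the rest.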 These entries were drawn from the full list. Measured potencies and affinities stand elsewhere.

biological target: Rac GTPase-activating protein 1 (Homo sapiens) (UniProt Q9H0H5); assay: blockers of MgcRacGAP-driven Rac1 GTP hydrolysis – biochemical, ADP Hunter fluorescence, primary and confirmatory, confirmation (AID 624330); settings: MgcRacGAP-stimulated Rac1 GTP hydrolysis, at 30 µM, stronger effect = higher value, GST-tagged Rac1 F28L mutant substrate;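 further: fluorescence reports GDP produced by GAP-driven GTP hydrolysis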
Sequence (Q9H0H5 whole entry, looked up): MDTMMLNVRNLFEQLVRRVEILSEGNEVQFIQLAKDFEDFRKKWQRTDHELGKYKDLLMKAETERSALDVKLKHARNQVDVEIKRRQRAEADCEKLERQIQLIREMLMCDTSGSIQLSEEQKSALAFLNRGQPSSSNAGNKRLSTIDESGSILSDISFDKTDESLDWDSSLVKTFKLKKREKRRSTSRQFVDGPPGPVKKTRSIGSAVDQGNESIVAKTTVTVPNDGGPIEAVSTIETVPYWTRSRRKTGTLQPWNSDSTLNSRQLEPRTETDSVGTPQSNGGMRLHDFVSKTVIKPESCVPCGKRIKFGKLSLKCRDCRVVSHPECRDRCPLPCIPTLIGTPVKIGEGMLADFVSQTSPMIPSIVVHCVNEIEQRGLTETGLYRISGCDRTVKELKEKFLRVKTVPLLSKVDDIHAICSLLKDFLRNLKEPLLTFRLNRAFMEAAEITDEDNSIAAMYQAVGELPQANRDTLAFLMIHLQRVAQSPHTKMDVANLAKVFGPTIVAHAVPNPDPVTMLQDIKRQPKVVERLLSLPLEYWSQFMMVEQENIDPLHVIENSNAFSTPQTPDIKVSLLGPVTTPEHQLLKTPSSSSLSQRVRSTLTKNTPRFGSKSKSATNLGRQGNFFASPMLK

inhibition, inactive:
Cc1ccc(S(=O)(=O)N2CCCCC2)cc1NC(=O)c1c(-c2ccccc2)noc1C 0.74%
O=C(COC(=O)C1CCCCC1)Nc1ccc(S(=O)(=O)N2CCOCC2)cc1 -2.69%
CCCC(c1nnnn1CCOC)N(Cc1cc2cc(C)c(C)cc2[nH]c1=O)CC1CCCO1 (stereo not drawn) 1.47%
COc1cc(OC)c(CN2CCCCCCC2)cc1Br 14.3%
COc1cc(Br)c(CN2CCCN(C)CC2)cc1OC 5.08%
COc1ccc(CN2CCCCCC2)c(C)c1C 11.4%
COc1ccc(CN2CCSCC2)c(OC)c1C 28.9%
CC(=O)N1CCSc2ccc(S(=O)(=O)Nc3ccc(C)cc3)cc21 8.81%
CC(C(=O)Nc1ccccc1-c1ccccc1)N1CCCCC1 (stereo not drawn) 0.68%
CN1CCN(C(=O)CCC(=O)c2ccc(F)cc2)CC1 7.21%
COc1ccc(CN2C(=O)c3ccccc3C2=O)cc1 -0.09%
COc1ccc(NC(=O)c2ccc3c(c2)C(=O)N(Cc2cccnc2)C3=O)cc1 9.43%
CC1S/C(=N/N=C/c2cccs2)NC1=O (stereo not drawn) -9.62%
Nc1cc([N+](=O)[O-])ccc1Nc1ccccc1 15.2%
Nc1ccc(Nc2ccc([N+](=O)[O-])cc2[N+](=O)[O-])cc1 25.4%
O=[N+]([O-])c1ccccc1Nc1ccccc1[N+](=O)[O-] -9.22%
O=[N+]([O-])c1ccccc1Nc1ccccc1 5.61%
CCCCOc1ccccc1N1CCN(CCCN2C(=O)C3CCCN3C2=O)CC1 (stereo not drawn) 9.54%
Cc1c2cnn(CC(=O)NCCCN3CCCCC3C)c(=O)c2c(C)n1Cc1ccccc1 (stereo not drawn) 8.86%
Clc1ccc2c(c1)Nc1ccccc1CC2 9.56%
O=C1CCc2ccccc2N1 3.09%
CCn1c(COc2ccc(=O)n(-c3ccccc3)n2)nnc1SC 7.04%
C/C(=N\NC(=O)c1ccc(Cl)c(Cl)c1)c1cccc(NC(=O)C(C)C)c1 10%
COc1cccc2c1C(=O)c1c(O)c3c(c(O)c1C2=O)CC(O)(C(=O)CO)CC3OC1CC(N(C)C)C(O)C(C)O1 (stereo not drawn) 20.6%
COc1cccc2c1C(=O)c1c(O)c3c(c(O)c1C2=O)CC(O)(C(C)=O)CC3OC1CC(O)C(O)C(C)O1 (stereo not drawn) 11.6%
CCCCC(=O)OCC(=O)C1(O)Cc2c(O)c3c(c(O)c2C(OC2CC(NC(=O)C(F)(F)F)C(O)C(C)O2)C1)C(=O)c1c(OC)cccc1C3=O (stereo not drawn) 6.09%
COc1cccc2c1C(=O)c1c(O)c3c(c(O)c1C2=O)C[C@](O)(C(C)=O)C[C@H]3O[C@@H]1C[C@@H](N)[C@@H](O)[C@@H](C)O1 21.3%
COc1cccc2c1C(=O)c1c(O)c3c(c(O)c1C2=O)CC(O)(C(C)=O)CC3OC1CC(N(C)C)C(O)C(C)O1 (stereo not drawn) 16.8%
